Results as given in PubChem BioAssay AID1209 (Sanford-Burnham Center for Chemical Genomics, 2008).
Hit rate of the full screen: of about 190,000 compounds, about 810 (0.43%) were called active. No stated cut-off is given here; in the data, active means inhibition above about 50%; inactive means the rest. The full list was thinned out, with actives kept by preference.

These compounds were tested against Mannose-6-phosphate isomerase (Homo sapiens) (UniProt P34949) (assay: MPI enzyme activity inhibition – biochemical, fluorescence intensity, coupled assay, primary screen (AID 1209;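 further: plate controls were DMSO vehicle for no effect and wells lacking substrate for full effect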)). Settings: purified PMI enzyme, at 20 µM, hits give high values.
Mannose-6-phosphate isomerase (Homo sapiens), sequence (P34949 whole entry, looked up): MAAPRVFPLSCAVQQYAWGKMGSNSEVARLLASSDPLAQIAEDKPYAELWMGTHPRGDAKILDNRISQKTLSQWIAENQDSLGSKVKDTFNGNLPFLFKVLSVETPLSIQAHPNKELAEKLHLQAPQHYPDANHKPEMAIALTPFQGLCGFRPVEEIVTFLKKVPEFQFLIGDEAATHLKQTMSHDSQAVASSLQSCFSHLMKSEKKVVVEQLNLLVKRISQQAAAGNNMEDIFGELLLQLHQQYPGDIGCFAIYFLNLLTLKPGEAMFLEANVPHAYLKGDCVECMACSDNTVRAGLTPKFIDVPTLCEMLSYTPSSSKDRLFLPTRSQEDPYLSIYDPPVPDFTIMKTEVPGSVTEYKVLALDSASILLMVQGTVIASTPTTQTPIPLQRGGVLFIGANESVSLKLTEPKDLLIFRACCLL
For `O=[N+]([O-])c1ccc(N/N=C/c2cccc(O)c2O)c(S(=O)(=O)N2CCOCC2)c1`, the inhibition was 16.7% (inactive).
In the case of `CN(C)S(=O)(=O)c1cccc(-c2cn3ccccc3n2)c1`, the inhibition is reported as -3.5% (inactive).
For `CCn1c(N)c(C(N)=O)sc1=S`, the inhibition was 18.4% (inactive).
For `Cc1c(N=C2C=CC(=O)c3ccccc32)c(=O)n(-c2ccccc2)n1C`, the inhibition was 55.2% (active).
With `COc1cccc(NC(=O)C2CC(=O)N(C)C(=Nc3cccc(F)c3)S2)c1` (centres undefined) the inhibition was 15.4% (inactive).
For `CNC(=S)N(CCc1c(C)[nH]c2ccc(OC)cc12)Cc1cccnc1`, the inhibition was 16% (inactive).
For `Cc1cccc(NC(=O)c2ccc(NCC3CCCO3)c([N+](=O)[O-])c2)c1` (centres undefined), the inhibition was 2% (inactive).
In the case of `CC(=O)N1c2ccccc2C(C)(C)C2CCC(C)CC21` (centres undefined), the inhibition is reported as 0.8% (inactive).
`Cc1sc(NC(=S)Nc2ccc(F)cc2)c(C(N)=O)c1C` was tested, and the inhibition was 51.8% (active).
For `CCC1(C)SC(N)=NN1C(C)=O` (centres undefined), the inhibition was 7.1% (inactive).
With `Cc1cc(C)c(C(=O)COC(=O)Cn2cnnn2)cc1C` the inhibition was -10.7% (inactive).
With `NC(=O)C1CCN(C(=S)c2ccc(-c3ccc(Br)cc3)o2)CC1` the inhibition was -10% (inactive).
In the case of `COCCNC(=S)Nc1ccc([N+](=O)[O-])cc1C`, the inhibition is reported as 2% (inactive).
`O=C(CCN1CCC(c2ccccc2)C1)c1ccc2c(c1)OCCO2` (centres undefined) was tested, and the inhibition was 47.6% (inactive).
For `CCOc1cc(NC(=S)NCCCOC)c(OCC)cc1NC(=O)c1cccs1`, the inhibition was 17.4% (inactive).
For `COc1cc(C(=O)OCC(=O)Nc2c(F)c(F)c(F)c(F)c2F)cc(OC)c1OC`, the inhibition was -2.4% (inactive).
For `Cc1c(Cc2ccccc2)c(=O)oc2c(O)c(O)ccc12`, the inhibition was 77.6% (active).
With `CN(C)CCCNS(=O)(=O)c1ccc(Cl)s1` the inhibition was 0% (inactive).
In the case of `Cc1nc([N+](=O)[O-])nn1C12CC3CC(CC(Br)(C3)C1)C2`, the inhibition is reported as 75% (active).
In the case of `O=C(C1CCCC1)N1CCC(CO)(Cc2ccccc2Cl)CC1`, the inhibition is reported as 0.9% (inactive).
For `Cc1c(Cc2ccc3c(c2)OCO3)sc(NC(=O)c2cccc3ccccc23)c1C(N)=O`, the inhibition was 56.7% (active).
In the case of `NC(=O)c1ccsc1NC(=O)CSc1nnc(Nc2ccccc2)s1`, the inhibition is reported as 0.1% (inactive).
In the case of `COc1ccc(-n2ncc3c(=O)n(Cc4c(F)cccc4Cl)cnc32)cc1`, the inhibition is reported as 1.8% (inactive).
`O=[N+]([O-])c1ccc(Cc2ccncc2)cc1` was tested, and the inhibition was 1.8% (inactive).
`O=c1[nH]c2c(c3c1CCCC3)CCCC2` was tested, and the inhibition was 16.2% (inactive).
`NS(=O)(=O)c1ccc(CNC(=S)NCc2ccc(Cl)cc2)cc1` was tested, and the inhibition was 6.3% (inactive).
`CCN(CC)c1ccc(NC(=O)COc2ccccc2C#N)cc1S(=O)(=O)Nc1ccccc1OC` was tested, and the inhibition was -5.1% (inactive).
In the case of `CC(C)[C@H](NC(=O)c1ccccc1)C(=O)OCC(=O)N1CC(=O)Nc2ccccc21`, the inhibition is reported as 14.2% (inactive).
In the case of `Cc1ccc(S(=O)(=O)/N=C(/c2ccc(F)cc2)N2CCCC2)cc1`, the inhibition is reported as 7.2% (inactive).
For `Cc1nc(NC(=O)c2ccccc2)sc1-c1csc(Nc2ccc(F)cc2)n1`, the inhibition was 45% (inactive).
With `Cc1ccc2c(c1)sc[n+]2Cc1ccccc1` the inhibition was -11.9% (inactive).
`CSc1nccc(Oc2cccc(C#N)c2)n1` was tested, and the inhibition was -4.1% (inactive).
With `CC(C)Sc1nc2ncnc(N)c2[nH]1` the inhibition was -8.9% (inactive).
In the case of `O=[N+]([O-])c1ccc2c(c1)[nH]c(=S)n2-c1ccccc1`, the inhibition is reported as 58.6% (active).
With `CCN(CC)CCN(C(=O)c1cccc([N+](=O)[O-])c1)c1nc2ccc(OC)cc2s1` the inhibition was 56.7% (active).
In the case of `Oc1ccc(Br)cc1C=Nc1ccc2c3c(cccc13)CC2`, the inhibition is reported as 38.4% (inactive).
`O=C1NC(=Nc2ccc(Cl)cc2)/C(=C/c2ccco2)S1` was tested, and the inhibition was 1.4% (inactive).
In the case of `Cc1cc(C)cc(-n2cc(C(=O)O)c(=O)cc2C)c1`, the inhibition is reported as 5.3% (inactive).
In the case of `Cc1nnc(SCC(=O)c2ccc([N+](=O)[O-])cc2)s1`, the inhibition is reported as 2.6% (inactive).
With `CN(/N=C/c1ccco1)C1=NS(=O)(=O)c2ccccc21` the inhibition was 10.9% (inactive).
For `CC1CCCN(CCC(=O)c2ccc(Br)cc2)C1` (centres undefined), the inhibition was 60.1% (active).
In the case of `Oc1ccccc1-c1csc(-c2ccccc2)n1`, the inhibition is reported as 12.8% (inactive).
In the case of `COc1ccc(CN(CC2CCC(C(=O)O)CC2)C(=S)Nc2ccccc2OC)cc1` (centres undefined), the inhibition is reported as -7.5% (inactive).
For `COCCOC(=O)C1=C(C)NC2(O)c3ccccc3C(=O)C12O` (centres undefined), the inhibition was 70.5% (active).
With `O=C(/C=C/c1ccc(S(=O)(=O)NCc2ccco2)cc1)NCc1cccc(Cl)c1` the inhibition was 0.4% (inactive).
For `O=C(Nc1cccc(C(=O)N2CCOCC2)c1)NC1CCCCC1`, the inhibition was 8.1% (inactive).
For `COc1cc(C(=O)Nc2ccc(C(C)=O)cc2)c(Br)c(OC)c1OC`, the inhibition was 2.4% (inactive).
In the case of `Brc1ccc(N=Cc2ccccn2)cc1`, the inhibition is reported as -9.1% (inactive).
With `CCSc1nnc2nc(C)cc(C)n12` the inhibition was 7.6% (inactive).
`CCN(CC)c1ccc(NC(=O)c2ccccc2)cc1S(=O)(=O)Nc1ccccc1OC` was tested, and the inhibition was 30.8% (inactive).
In the case of `CC(=O)Nc1ccc(NC(=O)COc2c(C)cc(Br)cc2C)cc1`, the inhibition is reported as 13.2% (inactive).
With `CCOc1cc(C2CC(=O)NC(SCC)=C2C#N)ccc1O` (centres undefined) the inhibition was 9.3% (inactive).
`CCOc1ccc(NC(=NCc2ccc3c(c2)OCO3)SC2CC(=O)N(c3ccccc3)C2=O)cc1` (centres undefined) was tested, and the inhibition was -4.2% (inactive).
`O=C(CCNc1ccc(Br)cc1)c1cccc([N+](=O)[O-])c1` was tested, and the inhibition was 36% (inactive).
In the case of `CCc1c(C)sc(NC(=O)Cn2nc(C(F)(F)F)c3c2CCCC3)c1C#N`, the inhibition is reported as 15.3% (inactive).
With `CCOc1ccc(CCNC(=O)CSc2nn(-c3ccc(C)c(Cl)c3)c(=S)s2)cc1OCC` the inhibition was 8.9% (inactive).
In the case of `CN(C)c1ccc(/C=N/NC(=O)c2nonc2N)cc1[N+](=O)[O-]`, the inhibition is reported as 12.7% (inactive).
With `Oc1ccc2ccccc2c1C=NC12CN3CCN(CN(C3)C1)C2` the inhibition was 67.7% (active).
With `COc1cc(CNn2c(C)n[nH]c2=S)cc(Cl)c1OCc1ccccc1` the inhibition was 16.3% (inactive).
With `COc1nc(N2CCCCCC2)nc(N2CCCCCC2)n1` the inhibition was 2.3% (inactive).
In the case of `COCC(C)NC(=O)NC1(C(F)(F)F)Oc2ccc(Cl)cc2O1` (centres undefined), the inhibition is reported as 22.8% (inactive).
With `COc1ccc(C(=O)Nc2ccc(CN3CCCCC3)cc2)cc1` the inhibition was 3% (inactive).
`Cc1ccc(N2CCN(CC(=O)Nc3c(C(=O)C4CC4)oc4ccccc34)CC2)cc1` was tested, and the inhibition was -11.1% (inactive).
With `C=CCn1c(SCC)nc2sc3c(c2c1=O)CCc1ccccc1-3` the inhibition was 7.8% (inactive).
In the case of `CCOC(=O)c1sc(=S)n(-c2cc(OC)ccc2OC)c1N`, the inhibition is reported as 65.3% (active).
`COc1ccc(N/C=C2\CCOC2=O)cc1` was tested, and the inhibition was -13% (inactive).
For `O=C(/C=C/Sc1ncn[nH]1)c1ccc(Cl)cc1`, the inhibition was 50.3% (active).
In the case of `CC1(C)CC(=O)c2c(oc3cc(O)c(O)cc23)C1`, the inhibition is reported as 47.6% (inactive).
`CCOc1ccc(S(=O)(=O)Nc2ccc(O)c(Sc3ncn[nH]3)c2)cc1` was tested, and the inhibition was 3.2% (inactive).
